CYP2C9 act: human CYP2C9 activators, primary screen, biochemical, luminescence; activation factor at 5 µM; Cytochrome P450 2C9 (Homo sapiens), P11712; AID 1024, 2008; recombinant CYP2C9, luciferin-H conversion; stronger effect = higher value; factor 1 = untreated enzyme, 0 = blocked; hit rate 1.4% among 96,000;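 active means activation factor of 2 or more for CYP2C9 at a 5 µM dose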;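 further: 0 = sulfaphenazole-blocked wells and 1 = vehicle-only wells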
Target sequence (P11712 whole entry, looked up): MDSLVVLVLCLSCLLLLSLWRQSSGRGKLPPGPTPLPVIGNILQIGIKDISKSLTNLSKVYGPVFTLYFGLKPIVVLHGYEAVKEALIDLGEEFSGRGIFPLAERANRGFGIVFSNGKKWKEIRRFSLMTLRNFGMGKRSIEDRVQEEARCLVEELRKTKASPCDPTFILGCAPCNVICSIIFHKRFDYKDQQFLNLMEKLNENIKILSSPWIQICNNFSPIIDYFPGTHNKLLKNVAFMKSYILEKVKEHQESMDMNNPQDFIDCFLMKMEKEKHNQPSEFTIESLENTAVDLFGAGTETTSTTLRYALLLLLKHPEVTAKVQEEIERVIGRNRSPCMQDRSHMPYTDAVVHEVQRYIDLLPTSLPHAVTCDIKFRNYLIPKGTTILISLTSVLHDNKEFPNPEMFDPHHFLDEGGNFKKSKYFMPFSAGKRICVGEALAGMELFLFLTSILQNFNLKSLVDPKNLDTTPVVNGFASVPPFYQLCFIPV
CYP2C9 inhib: blockers of cytochrome P450 2C9 activity – biochemical, luminescence, ADME assay, primary screen; CYP2C9 Supersomes, luciferin-H conversion; hit rate 20% among 96,000; inhibition, % at 5 µM; P11712; AID 777, 2007;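 active means blocking of liver enzyme CYP2C9 beyond about 50% at 5 µM, limit read from the data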
CYP2C19 act: human CYP2C19 activators, primary screen, biochemical, luminescence. Cytochrome P450 2C19 (Homo sapiens), P33261. recombinant CYP2C19, luciferin-H EGE luminescence; stronger effect = higher value; 0 = fully inhibited enzyme, 1 = untreated enzyme. activation factor at 5 µM. 96,000 tested, under 10 active. AID 1025, 2008;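 active means activation factor of at least 2 at 5 µM in the primary screen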;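 further: 0 = wells with 2.5 mM tranylcypromine and 1 = vehicle-only wells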
PostGolgi yeast: phenotypic screen on post-Golgi transport, primary screen | post-Golgi transport phenotypic cell assay | inhibition, % at 10 µM | hit rate 0.9% among 98,000;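 further: yeast cells grown in 1536-well plates; yeast grown about 18 h at 30C before absorbance read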
CYP2C19 inh: blockers of cytochrome P450 2C19 activity – biochemical, luminescence, ADME assay, primary screen. CYP2C19 Supersomes, luciferin-H EGE luminescence, 30 min. inhibition, % at 5 µM. hit rate 21% among 96,000. P33261. AID 778, 2007;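 active means CYP2C19 inhibition above a set limit at 5 µM in the primary screen, cut at about 50% in these data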;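 further: plate controls were negative control wells for no effect and 2.5 mM tranylcypromine positive control for full effect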
PostGolgi ctrl: growth inhibition of yeast control strain, primary screen, counter-screen for post-Golgi transport modulator project; efflux-deficient yeast background strain, growth absorbance A615, 16 h; inhibition, % at 10 µM; hit rate 5% among 98,000; AID 738, 2007
* marks the source's active call; other numbers are inactive results. Most compounds without a hit are left out; they make up all but 32% or so of the library. Unless noted, no stated cut-off is given here; in the data, active means inhibition above about 30%; inactive means the rest.

`CN(C)S(=O)(=O)c1ccc(C(=O)N2CCCC2c2nc3ccccc3s2)cc1` (configuration not stated) gave PostGolgi yeast 16 and PostGolgi ctrl 10.
`COCc1[nH]nc2c1C(c1cc(OC)c(O)c(OC)c1)C(C#N)=C(N)O2` (configuration not stated) gave CYP2C9 act 0.9, CYP2C9 inhib 10, CYP2C19 act 0.9, PostGolgi yeast -3, CYP2C19 inh 8 and PostGolgi ctrl 2.
`O=C(Nc1ccccc1)N(Cc1ccc(Cl)cc1)CC(O)C(F)(F)F` (configuration not stated) gave CYP2C9 act 0.5, CYP2C9 inhib 53*, CYP2C19 act 0.6, PostGolgi yeast -9, CYP2C19 inh 37 and PostGolgi ctrl 12.
`O=C1CCCc2c1nc(-c1ccccc1)n2O` gave CYP2C9 act 1.1, CYP2C9 inhib -8, CYP2C19 act 1, PostGolgi yeast 7, CYP2C19 inh 2 and PostGolgi ctrl 4.
For CCOc1ccc(C2CC(=O)NC3=C2C(=O)CCC3)cc1 (configuration not stated) the results were CYP2C9 act 1, CYP2C9 inhib -5, CYP2C19 act 1.1, PostGolgi yeast 7, CYP2C19 inh -6 and PostGolgi ctrl 4.
For CCn1c(SC(=O)NC2CCCCC2)nnc1-c1cccs1 the results were CYP2C9 act 0.8, CYP2C9 inhib 25, CYP2C19 act 0.5, PostGolgi yeast 22, CYP2C19 inh 53* and PostGolgi ctrl 11.
`C=CCn1c(SCC(=O)Nc2cc3oc4ccccc4c3cc2OC)nnc1-c1cnccn1` gave CYP2C9 act 0.1, CYP2C9 inhib 95*, CYP2C19 act 0.2, PostGolgi yeast -6, CYP2C19 inh 75* and PostGolgi ctrl 7.
CCC(C)(C(=O)NC1CCCCC1)N(Cc1ccco1)C(=O)c1ccc2c(c1)OCO2 (configuration not stated) was read as CYP2C9 act 0.4, CYP2C9 inhib 60*, CYP2C19 act 0.2, PostGolgi yeast -1, CYP2C19 inh 83* and PostGolgi ctrl -4.
For CCn1c(Cc2cccn2C)nnc1SCC(=O)c1ccc(C)cc1 the results were CYP2C9 act 0.7, CYP2C9 inhib 27, CYP2C19 act 0.5, PostGolgi yeast -1, CYP2C19 inh 47 and PostGolgi ctrl 3.
Screening O=C(CNCC1CCCCC1)Nc1ccccc1N1CCCCC1 returned CYP2C9 act 0.5, CYP2C9 inhib 48, CYP2C19 act 0.3, PostGolgi yeast 2, CYP2C19 inh 74* and PostGolgi ctrl 18.
`O=C(COc1ccccc1)Nc1nnc(-c2ccc3c(c2)CCCC3)o1` gave CYP2C9 act 0.5, CYP2C9 inhib 52*, CYP2C19 act 0.9, PostGolgi yeast -14, CYP2C19 inh 12 and PostGolgi ctrl 31*.
Screening CCCCc1ccc(NC(=O)c2c(C)noc2C)cc1 returned CYP2C9 act 0.8, CYP2C9 inhib 17, CYP2C19 act 0.9, PostGolgi yeast 2, CYP2C19 inh 10 and PostGolgi ctrl 9.
`Cc1ccc(C)c(NC(=S)NNC(=O)c2sccc2C)c1` gave CYP2C9 act 0.1, CYP2C9 inhib 89*, CYP2C19 act 0.2, PostGolgi yeast -3, CYP2C19 inh 79* and PostGolgi ctrl 5.
Screening CS(=O)(=O)N(CC(=O)NCc1ccc2c(c1)OCO2)Cc1ccccc1 returned CYP2C9 act 0.7, CYP2C9 inhib 34, CYP2C19 act 0.4, PostGolgi yeast 17, CYP2C19 inh 62* and PostGolgi ctrl 5.
Cn1c(=O)c2c(nc(OCc3ccccc3)n2C)n(C)c1=O was read as CYP2C9 act 1, CYP2C9 inhib -2, CYP2C19 act 1, PostGolgi yeast -4, CYP2C19 inh -3 and PostGolgi ctrl 4.
O=S(=O)(NC1CC1)c1cccc(S(=O)(=O)N2CCCC2)c1 was read as CYP2C9 act 0.9, CYP2C9 inhib 5, CYP2C19 act 0.2, PostGolgi yeast -2, CYP2C19 inh 82* and PostGolgi ctrl -2.
`Cc1cc(C)n(C(=O)CSc2nnc(SCC(=O)n3nc(C)cc3C)s2)n1` gave CYP2C9 act 1.1, CYP2C9 inhib -15, CYP2C19 act 1.2, PostGolgi yeast 2, CYP2C19 inh -20 and PostGolgi ctrl 6.
CC(C)(C)c1ccccc1NC(=O)c1ccco1 was read as CYP2C9 act 0.7, CYP2C9 inhib 32, CYP2C19 act 0.5, PostGolgi yeast 9, CYP2C19 inh 53* and PostGolgi ctrl 2.
Screening O=C(CCCCCN1C(=O)c2ccccc2C1=O)NCc1ccccn1 returned CYP2C9 act 1, CYP2C9 inhib 0, CYP2C19 act 1, PostGolgi yeast -6, CYP2C19 inh -2 and PostGolgi ctrl 0.
For CNc1nc(Sc2ccc(C)cc2)cc(C(F)(F)F)n1 the results were CYP2C9 act 0.9, CYP2C9 inhib 7, CYP2C19 act 1, PostGolgi yeast 7, CYP2C19 inh -1 and PostGolgi ctrl 1.
`Cc1ccc(N2C(N)=C(C#N)C(c3cccs3)C3=C2CC(C)(C)CC3=O)cc1` (configuration not stated) gave CYP2C9 act 0.2, CYP2C9 inhib 80*, CYP2C19 act 0.6, PostGolgi yeast -3, CYP2C19 inh 42 and PostGolgi ctrl 9.
N#Cc1nc(COc2ccccc2F)oc1N1CCCCCC1 was read as CYP2C9 act 0.6, CYP2C9 inhib 45, CYP2C19 act 0.7, PostGolgi yeast -8, CYP2C19 inh 33 and PostGolgi ctrl 25.
For CCC1Sc2ccccc2N(CC(=O)NCCC2=CCCCC2)C1=O (configuration not stated) the results were CYP2C9 act 0.7, CYP2C9 inhib 28, CYP2C19 act 0.8, PostGolgi yeast -1, CYP2C19 inh 19 and PostGolgi ctrl 37*.
For COc1cc(/C=N/NC(=O)COc2ccccc2C)ccc1OC(=O)c1cccs1 the results were CYP2C9 act 0.7, CYP2C9 inhib 27, CYP2C19 act 0.8, PostGolgi yeast -2, CYP2C19 inh 22 and PostGolgi ctrl 12.
Screening O=C(NC1CCCc2ccccc21)c1cncc(Br)c1 (configuration not stated) returned CYP2C9 act 0.9, CYP2C9 inhib 11, CYP2C19 act 0.8, PostGolgi yeast 7, CYP2C19 inh 18 and PostGolgi ctrl -1.
